Assay results as given in PubChem BioAssay (NCI).
The panel holds about 79,000 compounds, 15% with a hit somewhere; the sample as a whole holds those more often. Calls of active or inactive are those of the source. Cut-off read from the data, not from the text of the source: active = growth inhibition above about 70%; inactive = the rest.

Key:
[1] = NCI Yeast Anticancer Drug Screen. Data for the rad52 strain (AID 147);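 note: 0% = growth of vehicle-treated control cultures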; conditions: S. cerevisiae rad52 mutant growth inhibition, stronger effect = higher value
How it was run: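 DNA repair-defective yeast; compound exposure; growth scored against vehicle controls.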

[2] = NCI Yeast Anticancer Drug Screen. Data for the wt1 strain (AID 149);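 note: 0% = growth of vehicle-treated wt1 cultures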; conditions: S. cerevisiae wt1 strain (SPY 50644) growth inhibition, stronger effect = higher value
How it was run: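 Growth inhibition read against vehicle controls after compound exposure of the wt1 yeast strain.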

[3] = NCI Yeast Anticancer Drug Screen. Data for the rad50EPP+ strain (AID 151);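 note: 0% = growth of vehicle-treated control cultures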; conditions: S. cerevisiae rad50 mutant strain, stronger effect = higher value
How it was run: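 rad50EPP+ yeast treated with test compounds. Readout: growth vs vehicle control.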

[4] = NCI Yeast Anticancer Drug Screen. Data for the mgt1 strain (AID 153); conditions: S. cerevisiae mgt1 mutant growth inhibition, stronger effect = higher value
How it was run: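 Growth inhibition relative to vehicle controls was scored for the mgt1 yeast strain after compound exposure.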

[5] = NCI Yeast Anticancer Drug Screen. Data for the rad50 strain (AID 155);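 note: 0% = growth of vehicle-only cultures of the same strain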; conditions: S. cerevisiae rad50 strain growth inhibition, stronger effect = higher value
How it was run: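 Readout: growth inhibition relative to vehicle-treated cultures. Compound exposure was carried out in a genetically defined yeast strain deficient in DNA damage repair.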

[6] = NCI Yeast Anticancer Drug Screen. Data for the mec2-1 strain (AID 157); conditions: S. cerevisiae mec2-1 strain, stronger effect = higher value
How it was run: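 Growth inhibition is read against vehicle-treated controls after compound exposure of the mec2-1 yeast strain, which is defective in DNA damage repair or cell cycle control.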

[7] = NCI Yeast Anticancer Drug Screen. Data for the rad14 strain (AID 159);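 note: 0% = growth of vehicle-treated control cultures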; conditions: S. cerevisiae rad14 strain growth inhibition, stronger effect = higher value
How it was run: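 Growth inhibition vs vehicle controls; genetically altered yeast strain (DNA damage repair defect) treated with test compounds.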

[8] = NCI Yeast Anticancer Drug Screen. Data for the sgs1 mgt1 strain (AID 161);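 note: 0% = growth of cultures given vehicle only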; conditions: S. cerevisiae sgs1 mgt1 strain, stronger effect = higher value
How it was run: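 Growth of a repair-deficient yeast mutant was monitored after compound treatment and expressed as inhibition relative to vehicle-treated cultures.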

[9] = NCI Yeast Anticancer Drug Screen. Data for the CLN2oe strain (AID 163);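 note: 0% = growth of vehicle-only control cultures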; conditions: S. cerevisiae CLN2oe strain, stronger effect = higher value
How it was run: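 Compound-treated yeast; growth vs vehicle ctrl = % inhibition. Genetically altered strain (cell-cycle control).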

[10] = NCI Yeast Anticancer Drug Screen. Data for the cln2 rad14 strain (AID 165);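 note: 0% = growth equal to vehicle treated cultures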; conditions: S. cerevisiae cln2 rad14 strain, stronger effect = higher value
How it was run: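 Growth inhibition, relative to vehicle-treated controls, is the read-out. The test organism is a yeast strain with defined genetic alterations, cln2 rad14.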

[11] = NCI Yeast Anticancer Drug Screen. Data for the bub3 strain (AID 167); conditions: S. cerevisiae bub3 mutant strain, stronger effect = higher value
How it was run: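 Readout: yeast growth inhibition, expressed relative to vehicle-only wells. The test organism is a mutant strain from a panel with lesions in DNA repair or checkpoint genes.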

[12] = NCI Yeast Anticancer Drug Screen. Data for the wt2 strain (AID 169);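 note: 0% = growth of vehicle-treated yeast cultures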; conditions: S. cerevisiae wt2 strain growth inhibition, stronger effect = higher value
How it was run: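 Compound exposure of yeast; growth compared with vehicle controls; inhibition reported.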

[13] = NCI Yeast Anticancer Drug Screen. Data for the mlh1 strain (AID 171);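 note: 0% = growth of vehicle-treated control cultures of the same strain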; conditions: S. cerevisiae mlh1 strain growth inhibition, stronger effect = higher value
How it was run: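 Compounds are applied to a genetically altered yeast strain, and its growth is compared with that of vehicle-treated cultures to give percent inhibition.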

[14] = NCI Yeast Anticancer Drug Screen. Data for the sgs1 strain (AID 173);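 note: 0% = growth of vehicle-only control cultures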; conditions: S. cerevisiae sgs1 mutant, stronger effect = higher value
How it was run: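 Compounds applied to genetically altered yeast; growth compared with vehicle-treated cultures to give % inhibition.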

[15] = NCI Yeast Anticancer Drug Screen. Data for the mlh1 rad18 strain (AID 175); conditions: S. cerevisiae mlh1 rad18 strain growth inhibition, stronger effect = higher value
How it was run: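 Cells of a genetically altered yeast strain, deficient in DNA damage repair, were treated with compound. Their growth was then compared with that of vehicle-treated cultures to give inhibition.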

[16] = NCI Yeast Anticancer Drug Screen. Data for the rad18 strain (AID 177); conditions: S. cerevisiae rad18 mutant growth inhibition, stronger effect = higher value
How it was run: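 Compounds are applied to a repair-deficient yeast strain, and growth is compared with that of vehicle-treated cultures to give percent inhibition.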

[17] = at 5.0 µM (retest, dose inferred, filed as 0.5)
[18] = at 50.0 µM (retest, dose inferred, filed as 5.0)

Measured: growth inhibition

CCOC(=O)/C(=C\c1ccc(F)cc1)C(C)=O
active: [1]; at 33.0 µM 94% | [1]; at 100.0 µM 98% | [2]; at 33.0 µM 93% | [2]; at 100.0 µM 98% | [3]; at 33.0 µM 93% | [3]; at 100.0 µM 98% | [4]; at 11.0 µM 77% | [4]; at 33.0 µM 96% | [4]; at 100.0 µM 99% | [5]; at 11.0 µM 72% | [5]; at 33.0 µM 95% | [5]; [18] 97% | [5]; at 50.0 µM 91.8% | [5]; at 100.0 µM 97% | [6]; at 11.0 µM 74% | [6]; at 33.0 µM 95% | [6]; [18] 98% | [6]; at 50.0 µM 93.8% | [6]; at 100.0 µM 97% | [7]; at 33.0 µM 95% | [7]; at 100.0 µM 97% | [8]; [18] 97% | [8]; at 50.0 µM 93% | [9]; at 33.0 µM 96% | [9]; at 100.0 µM 98% | [10]; [18] 93% | [10]; at 50.0 µM 89% | [11]; at 11.0 µM 91% | [11]; at 33.0 µM 97% | [11]; [18] 97% | [11]; at 50.0 µM 92.1% | [11]; at 100.0 µM 98% | [12]; at 33.0 µM 95% | [12]; at 100.0 µM 98% | [13]; at 11.0 µM 88% | [13]; at 33.0 µM 97% | [13]; at 100.0 µM 97% | [14]; at 11.0 µM 72% | [14]; at 33.0 µM 97% | [14]; at 100.0 µM 98% | [15]; [18] 97% | [15]; at 50.0 µM 91.9% | [16]; at 11.0 µM 77% | [16]; at 33.0 µM 94% | [16]; at 100.0 µM 97%
inactive: [1]; at 1.2 µM -43% | [1]; at 3.7 µM -17% | [1]; at 11.0 µM 57% | [2]; at 1.2 µM -17% | [2]; at 3.7 µM 4% | [2]; at 11.0 µM 48% | [3]; at 1.2 µM 8% | [3]; at 3.7 µM 30% | [3]; at 11.0 µM 68% | [4]; at 1.2 µM -19% | [4]; at 3.7 µM 6% | [5]; at 1.2 µM -7% | [5]; at 3.7 µM 19% | [5]; [17] 30% | [6]; at 1.2 µM -43% | [6]; at 3.7 µM -3% | [6]; [17] 0% | [7]; at 1.2 µM -11% | [7]; at 3.7 µM -4% | [7]; at 11.0 µM 61% | [8]; [17] 21% | [9]; at 1.2 µM 6% | [9]; at 3.7 µM 4% | [9]; at 11.0 µM 67% | [10]; [17] 9% | [11]; at 1.2 µM 9% | [11]; at 3.7 µM 37% | [11]; [17] 48% | [12]; at 1.2 µM -35% | [12]; at 3.7 µM -17% | [12]; at 11.0 µM 62% | [13]; at 1.2 µM 2% | [13]; at 3.7 µM 42% | [14]; at 1.2 µM -2% | [14]; at 3.7 µM 22% | [15]; [17] 6% | [16]; at 1.2 µM -34% | [16]; at 3.7 µM 14%

O=C(O)C(=Cc1ccc(-c2ccccc2)cc1)C(=O)O
active: [1]; at 100.0 µM 87% | [2]; at 100.0 µM 88% | [4]; at 100.0 µM 90% | [5]; at 100.0 µM 88% | [6]; at 100.0 µM 92% | [7]; at 100.0 µM 90% | [9]; at 100.0 µM 88% | [11]; at 33.0 µM 72% | [11]; at 50.0 µM 71.8% | [11]; at 100.0 µM 93% | [12]; at 100.0 µM 89% | [13]; at 100.0 µM 94% | [14]; at 33.0 µM 72% | [14]; at 100.0 µM 92% | [15]; at 50.0 µM 70.9% | [16]; at 33.0 µM 70% | [16]; at 100.0 µM 91%
inactive: [1]; at 1.2 µM 6% | [1]; at 3.7 µM 10% | [1]; at 11.0 µM 24% | [1]; at 33.0 µM 50% | [2]; at 1.2 µM 2% | [2]; at 3.7 µM 4% | [2]; at 11.0 µM 16% | [2]; at 33.0 µM 55% | [3]; at 1.2 µM -1% | [3]; at 3.7 µM -1% | [3]; at 11.0 µM -1% | [3]; at 33.0 µM 6% | [3]; at 100.0 µM 25% | [4]; at 1.2 µM 2% | [4]; at 3.7 µM 4% | [4]; at 11.0 µM 22% | [4]; at 33.0 µM 58% | [5]; at 1.2 µM 0% | [5]; at 3.7 µM -5% | [5]; [17] 2% | [5]; at 11.0 µM 11% | [5]; at 33.0 µM 54% | [5]; [18] 23% | [5]; at 50.0 µM 60.1% | [6]; at 1.2 µM 4% | [6]; at 3.7 µM 7% | [6]; [17] -7% | [6]; at 11.0 µM 30% | [6]; at 33.0 µM 60% | [6]; [18] 63% | [6]; at 50.0 µM 46.5% | [7]; at 1.2 µM 5% | [7]; at 3.7 µM 8% | [7]; at 11.0 µM 17% | [7]; at 33.0 µM 46% | [8]; [17] 4% | [8]; [18] 24% | [8]; at 50.0 µM 31.5% | [9]; at 1.2 µM 5% | [9]; at 3.7 µM 7% | [9]; at 11.0 µM 22% | [9]; at 33.0 µM 56% | [10]; [17] 46% | [10]; [18] 27% | [10]; at 50.0 µM 23.7% | [11]; at 1.2 µM 1% | [11]; at 3.7 µM 1% | [11]; [17] -10% | [11]; at 11.0 µM 24% | [11]; [18] 43% | [12]; at 1.2 µM 0% | [12]; at 3.7 µM 3% | [12]; at 11.0 µM 17% | [12]; at 33.0 µM 61% | [13]; at 1.2 µM 3% | [13]; at 3.7 µM 5% | [13]; at 11.0 µM 23% | [13]; at 33.0 µM 69% | [14]; at 1.2 µM 3% | [14]; at 3.7 µM 7% | [14]; at 11.0 µM 26% | [15]; [17] -2% | [15]; [18] 19% | [16]; at 1.2 µM 3% | [16]; at 3.7 µM 7% | [16]; at 11.0 µM 20%
